# Compounds with a hit are over-represented: about 3.9% of the library has one in this group of screens.
# PLCb3 inh: PLC-beta3 (human) inhibition, primary screen; inhibition, % at 12.2 µM; 370,000 tested, 0.18% active; Purified PLC-beta3, fluorogenic substrate, fluorescence; Q01970; in the data active means inhibition above about 11%;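 further: 0% = median of compound wells on plate and 100% = full blocker control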
# AHR activator: activators of human aryl hydrocarbon receptor | AHR-responsive luciferase reporter cells, luminescence | activation, % at 5 µM | AID 2796 | 320,000 tested, 2.5% active; in the data active means activation above about 47%;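 further: 0% = vehicle wells and 100% = reference agonist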
# HGIII-sPLA2 inh: Inhibits HGIII-sPLA2 liposome hydrolysis, primary screen. QFRET BODIPY PC-A2 liposome hydrolysis, fluorescence. inhibition, % at 12.2 µM. AID 743126. 370,000 tested, 0.56% active;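 active means inhibition above mean plus 3 SD of compounds lying within the high and low control bounds, cut at about 19% in these data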;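 further: 0% = median of test compound wells and 100% = no enzyme DMSO wells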
# Target sequence (Q9NZ20 whole entry, looked up): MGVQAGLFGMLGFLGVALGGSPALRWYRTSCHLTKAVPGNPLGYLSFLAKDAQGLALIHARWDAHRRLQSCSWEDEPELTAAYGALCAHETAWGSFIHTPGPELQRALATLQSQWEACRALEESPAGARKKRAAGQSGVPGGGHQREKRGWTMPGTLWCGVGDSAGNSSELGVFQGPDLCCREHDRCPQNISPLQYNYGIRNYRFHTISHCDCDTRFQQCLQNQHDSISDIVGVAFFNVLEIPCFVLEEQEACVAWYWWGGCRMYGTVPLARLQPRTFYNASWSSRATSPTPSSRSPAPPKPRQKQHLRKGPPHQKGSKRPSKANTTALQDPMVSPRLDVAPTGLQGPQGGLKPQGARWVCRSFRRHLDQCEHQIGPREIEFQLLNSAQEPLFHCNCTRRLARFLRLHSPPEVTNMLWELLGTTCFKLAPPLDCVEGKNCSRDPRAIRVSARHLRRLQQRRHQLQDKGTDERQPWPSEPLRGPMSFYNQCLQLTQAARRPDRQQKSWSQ
# HIF activator: HIF pathway transcriptional activation | AID 1910 | U2OS HRE-luciferase reporter, luminescence; normalized: DMSO 0%, desferrioxamine 100% | 300,000 tested, 0.32% active | activation, % at 7.5 µM (by protocol);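 active means mean activation of at least 10% of the iron chelator positive control signal, with at least half of replicates also reaching 10%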
# CR mimetic SO: yeast age-related superoxide inhibition as caloric restriction mimetic; S. cerevisiae aged cells, superoxide DHE fluorescence; active compounds read low; superoxide response (% of plate mean), % at 10 µM; 330,000 tested, 0.18% active; AID 2690;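 active means superoxide response under a set limit, about three screen SD below normal, cut at about 65% in these data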;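 further: yeast aged for seven days with compound at 30 °C before DHE staining; 100% = average MFI of all compound-treated wells on the plate with controls excluded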
# PLCg1 inh: blocks human PLC-gamma1 enzyme activity; P19174; purified PLC-gamma1, fluorogenic substrate, fluorescence; inhibition, % at 12.2 µM; 370,000 tested, 0.84% active; in the data active means inhibition above about 9.5%
# Active calls of the source: *; i = inactive; . = not tested or not shown.
SMILES,PLCb3 inh,AHR activator,HGIII-sPLA2 inh,HIF activator,CR mimetic SO,PLCg1 inh
c1ccc(-c2nc3ccccn3c2NCc2ccc3c(c2)OCO3)cc1,i,69.7*,10.8,1.2,98.2,i
CCN(CC)Cc1c(C(=O)N/N=C/c2cccs2)nnn1-c1nonc1N,-3.2,-2.5,-1.5,-0.7,95.3,2.8
COc1ccccc1CCC[C@@H](CCS(=O)(=O)C(C)C)CC1CCCCC1,-0.8,.,-4.2,.,.,-0.2
CC(CCN1CCC(C(O)(c2ccccc2)c2ccccc2)CC1)Oc1cccc(Br)c1 (stereo not given),-1.6,.,-23.1,.,.,6.8
O=C(N[C@@H](Cc1cccnc1)C(=O)N1CCC[C@H]1C(=O)NCCc1ccccc1Cl)c1ccc(Cl)c(Cl)c1,2.4,.,-8.8,.,.,3.3
CCCC1CCC2(CC1)CCC2OC(=S)NCc1cccc(F)c1 (stereo not given),2.7,.,-4.1,.,.,0.1
O=C(CCCC1=NS(=O)(=O)c2ccccc2N1)Nc1ccccc1,-5.2,0.3,2.0,0.3,107.9,-0.9
O=C(Cn1cc(C(=O)c2ccco2)c2ccccc21)NCc1ccco1,-7.9,7.3,-8.4,1.3,102.1,-3.8
O=c1[nH]c(/C=C/c2ccc(OC(F)F)cc2)nc2c1cnn2-c1ccccc1,-20.9,75.3*,-4.2,0.0,102.5,-17.4
Cc1ccc(NC(=O)c2ccc(Cn3cc(Br)cn3)o2)cc1,-1.7,59.5*,-15.1,0.8,103.8,0.0
O=C(Nc1cccnc1)c1ccc2ccccc2c1O,-79.7,47.7*,-0.7,2.8,98.2,-59.0
CC1CCN(CC(=O)n2c3c(c4ccccc42)CCCC3)CC1,-4.6,49.5*,-7.4,-0.5,96.2,-7.9
COc1ccccc1NC(=O)COC(=O)c1cc2ccccc2cc1O,-48.2,5.6,2.9,.,102.6,-37.8
O=C(N/N=C/c1ccc(O)cc1)c1cc(-c2ccc3c(c2)OCO3)n[nH]1,-10.8,76.2*,-10.9,2.2,88.1,-10.3
Cc1ccc2nc(SCC(=O)NC3CCCc4ccccc43)[nH]c2c1 (stereo not given),3.7,58.8*,-17.3,0.1,100.5,3.2
O=c1c2[nH]c3ccccc3c2nc2n1CCS2,-5.0,57.0*,-0.9,0.6,100.7,-1.5
O=C(NNC(=O)c1ccccc1OCc1ccccc1)c1ccccc1O,-47.6,.,-16.7,3.6,117.6,-19.3
Nc1ccccc1-n1cccc1,-217.9,55.7*,11.2,-0.1,96.2,-179.2
CCC(Cc1ccccc1)NC(=O)CCNS(=O)(=O)c1cc(Br)cnc1N (stereo not given),-1.8,0.6,-13.1,0.4,85.8,0.6
CC(Sc1nnc(NCc2ccccc2)s1)C(=O)Nc1ccc2c(c1)C(=O)c1ccccc1C2=O (stereo not given),1.6,50.0*,0.8,1.7,112.5,3.5
Cc1cccc(Nc2ncnc3onc(-c4cccc(Cl)c4)c23)c1,-4.7,14.7,7.7,-0.9,98.2,-2.3
COc1ccc(/C=N/n2cc(-c3ccccc3)nc2N)cc1,.,67.8*,.,1.7,94.9,.
Cc1nc2ccccc2n1Cc1ccccc1,-1.4,2.1,-0.1,-30.9,87.8,0.7
CC1=CC2=NC(=O)/C(=C\c3ccc(-c4cccc(Cl)c4)o3)C(=N)N2O1,-4.3,69.9*,-0.9,-0.1,107.5,-5.1
CCOC(=O)c1c[nH]c2c(C(F)(F)F)cccc2c1=O,-2.6,-2.7,4.3,-0.3,100.2,0.3
Cc1cc2nn(-c3cccc4ccccc34)nc2cc1NC(=O)c1cccs1,-87.9,57.1*,-9.1,0.2,110.4,-56.4
O=C(N/N=C/c1ccccc1)c1ccc2c(c1)OCO2,-13.5,70.0*,10.6,3.1,98.5,0.7
COCCN=c1scc(-c2cccs2)n1/N=C/c1ccc(O)c(O)c1O,-21.8,21.0,41.5*,0.4,95.4,-20.4
C(=N\Nc1ccccn1)/c1c[nH]c2ccccc12,-16.6,47.6*,1.0,3.3,104.3,-6.6

# Source: PubChem
